According to PubChem BioAssay AID434927 (Sanford-Burnham Center for Chemical Genomics, 2010):
The source made the active and inactive calls.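 The calls were made as follows: active = inhibition above about 23% in any of six single-dose repeats (limit read from the data); inactive = the rest.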

target: Intestinal-type alkaline phosphatase (Homo sapiens) (UniProt P09923); experiment: human IAP inhibitors, confirmation, biochemical, luminescence, single concentration, uHTS hits (AID 434927); conditions: purified human IAP, CDP-Star luminescence, 30 min; at 8.3 µM; stronger effect = higher value;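 also: plate controls were DMSO wells with enzyme for no effect and wells lacking enzyme for full effect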
Sequence (P09923 whole entry, looked up): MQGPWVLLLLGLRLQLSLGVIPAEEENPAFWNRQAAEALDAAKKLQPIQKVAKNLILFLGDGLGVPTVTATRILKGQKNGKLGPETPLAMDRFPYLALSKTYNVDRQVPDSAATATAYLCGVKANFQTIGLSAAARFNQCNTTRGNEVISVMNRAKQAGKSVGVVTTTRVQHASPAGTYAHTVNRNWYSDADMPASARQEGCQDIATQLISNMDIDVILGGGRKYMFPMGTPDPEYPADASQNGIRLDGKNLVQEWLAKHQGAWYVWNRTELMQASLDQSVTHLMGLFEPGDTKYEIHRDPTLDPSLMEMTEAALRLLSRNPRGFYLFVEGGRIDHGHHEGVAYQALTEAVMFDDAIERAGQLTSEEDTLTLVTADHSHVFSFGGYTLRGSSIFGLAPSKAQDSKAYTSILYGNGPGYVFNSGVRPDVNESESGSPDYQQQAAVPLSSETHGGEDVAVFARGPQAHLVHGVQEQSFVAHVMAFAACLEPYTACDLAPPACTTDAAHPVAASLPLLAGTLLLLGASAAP

| Structure (SMILES) | inhibition |
| --- | --- |
| O=C(O)COn1c(-c2ccc(Cl)cc2)nc2ccc(Cl)cc21 | 26.6% (active) |
| CN(C)c1ccc2nc3c(=O)[nH]c(=O)nc-3n(CC(O)C(O)C(O)CO)c2c1 (configuration not stated) | -87.3% (inactive) |
| CCOc1ccc(CC(=O)NNC(=S)NCCc2ccccc2)cc1 | 77.5% (active) |
| C/C(=N/NC(=O)c1ccc(Cn2cccn2)o1)c1cccc(NC(=O)c2ccncc2)c1 | -101% (inactive) |
| CC(C)(C)OC(=O)N1CCC(NC(=O)c2[nH]cnc2C(=O)Nc2ccon2)CC1 | 37% (active) |
| COc1cc(NC(=O)NCC2CCN(Cc3ccccc3Cl)CC2)cc(OC)c1OC | -142% (inactive) |
| O=C(Cc1ccc(Cl)c(Cl)c1)NNC(=S)NCC1CCCO1 (configuration not stated) | -97.6% (inactive) |
| CCC(NC(=S)NC1CCCCC1)c1ccc(C(C)C)cc1 (configuration not stated) | -24.1% (inactive) |
| O=Nc1[nH]c(=O)c(/C=C(\O)c2ccccc2)nc1NO | -84.9% (inactive) |
| O=C(N/N=C/c1ccc2cccnc2c1)c1nc2ccccc2c(=O)[nH]1 | -193% (inactive) |
| CC(C)CCNC(=O)C1CCN(C(=O)N(C)C)CC1 | 88.2% (active) |
| CC1Cn2c(nnc2C23CC4CC(CC(C4)C2)C3)S1 (configuration not stated) | 95.1% (active) |
| O=C(Nc1ccon1)c1nc[nH]c1C(=O)NCc1ccccc1 | 88.5% (active) |
| COc1ccccc1C1CN(c2ccccc2)N=C1c1cccs1 (configuration not stated) | -128% (inactive) |
| CCOc1ccc(CC(=O)NNC(=S)NC2CCCCC2)cc1OCC | -79.5% (inactive) |
| COc1cc(/C=C(\C#N)C(=O)c2ccc(O)c(O)c2)cc(I)c1O | 40.4% (active) |
| CCC(OC(=O)C1=Cc2ccccc2OC1)C(=O)NC1CCCC1 (configuration not stated) | -52.5% (inactive) |
